Screens as filed in PubChem.
A selection: hits, their analogues and other compounds. The true share with any hit is near 12%.
NS1 inh = influenza NS1 inhibition. AID 2326. Potency, µM (titrated, usually from 46.1 µM), inactives show top-dose activity, positive = more growth. 270,000 tested, 0.4% active; note: potency is the fitted concentration of half-maximal effect; actives are rising curves; nearly all actives have a fitted effect of over 50% in size
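Recovery from NS1-induced slow growth read by OD600 in budding yeast switched to galactose assay medium (pH 6.0, -URA) at 1:100 dilution. Compound 23 nl per well; the matching strain lacking NS1 serves as control.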
Cycloheximide cs = counter-screen hit for Shiga toxin inhibitors, cycloheximide. cell reporter, cycloheximide protein synthesis inhibition counterscreen. max response, %. 300,000 tested, 12% active. AID 2314; in the data active = max response mostly above about 13%, no sharp cut-off; inactive = mostly below about 14%; note: read at 38.3 µM for the half of the compounds with a filed dose; 0% is about no effect
SARS PLpro yeast = SARS-CoV PLP inhibition in yeast | S. cerevisiae expressing SARS-CoV PLpro, growth rescue | Potency, µM (series often up to 32.9 µM), for inactives: at the top dose activity, positive = growth rescue, hits mostly activators | 330,000 tested, 0.19% active | AID 485353; note: potency is the fitted concentration of half-maximal effect; 0% is about no effect; nearly all actives have a fitted effect of over 55% in size
Shiga inhibitor = inhibitors of Shiga toxin in Vero cells | Vero cells, Shiga toxin protein synthesis inhibition reporter | 290,000 tested, 9.2% active | inhibition, % at 38.7 µM; in the data active = inhibition mostly above about 28%, no sharp cut-off; inactive = mostly below about 43%; note: 0% is about no effect
Active calls of the source: *; ? = inconclusive; · = no result shown; + = active, no number. Unless noted, calls come from the whole dose curve.

SMILES	NS1 inh	Cycloheximide cs	SARS PLpro yeast	Shiga inhibitor
O=C(Cc1ccc([N+](=O)[O-])cc1)Nc1ccc(Cl)cc1	19.6%	1.2	-2.2%	18.6
COc1ccccc1C(=O)O/N=C1/CCCc2c1ccc(OC)c2[N+](=O)[O-]	-3.4%	-2.5	-3.1%	-16.7
COc1ccc(Cc2nnc(NC(=O)C(C)(C)C)s2)cc1	3.4%	9.5	1.0%	20.9
CC(/C=C/c1ccc2c(c1)OCO2)=N\NC(=O)c1cccc([N+](=O)[O-])c1	-48.4%	20.4*	9.8%	35.4
COc1ccc2nc(/C=N/NC(=O)[C@@H]3CCCN3C(=O)OC(C)(C)C)ccc2c1	-3.8%	45.5*	-0.8%	76.2*
CCn1ncc(Br)c1C(=O)Nc1ccc(C(C)C)cc1	3.3%	63.7*	-1.6%	69.0*
O=C(N/N=C/c1ccc(OCC(=O)N2CCCCC2)cc1)c1ccccc1	7.9%	30.2*	-2.4%	40.2
CCOC(=O)c1c(OCCO)noc1N	-1.4%	-2.1	0.3%	-7.2
Nc1ccc(C(=O)N/N=C\c2ccc(OC(=O)c3ccccc3Cl)cc2)cc1	-19.9%	37.6*	5.1%	21.1
CC(=O)Nc1ccc(-c2csc(Nc3cc(C)ccn3)n2)cc1	·	48.6*	-16.8%	77.9*
Cc1ccc2nc(SCC(=O)Nc3ncccn3)[nH]c2c1	4.3%	4.3	0.1%	57.1
COc1cc(/C=N/N(C)c2ccccc2)ccc1O	-16.5%	31.1*	-5.0%	88.5*
O=C(NCc1ccccn1)Nc1ccc(F)c(Cl)c1	1.8%	6.5	-3.6%	9.5
O=C(NCC1CCCN1S(=O)(=O)c1cccs1)c1c(F)cccc1F (stereo not drawn)	·	·	1.4%	·
CC(=O)Nc1nc(C)c(-c2csc(Nc3cccc(C(C)=O)c3)n2)s1	5.5%	12.7	-3.6%	8.5
O=C(c1cccc(Cl)c1)N1CCN(c2ncnc3c2cnn3-c2ccccc2)CC1	1.0%	-4.0	0.5%	-2.7
O=C(CCSc1ccc(Cl)cc1)N1CCN(c2ccc(O)cc2)CC1	-40.2%	27.3*	-2.0%	58.9*
O=[N+]([O-])c1ccc(O)c(/C=N/Nc2nc3ccccc3[nH]2)c1	1.5%	19.4*	11.2µM*	8.8
Cn1c(SCCC#N)nnc1-c1ccc(F)cc1	·	1.3	-4.6%	39.3
COc1ccccc1NC(=O)c1ccccc1C(=O)O	2.3%	-2.4	1.2%	-7.3
O=C(Nc1nnc(-c2ccccc2Cl)o1)c1nc2ccccc2s1	-16.9%	14.1*	-20.6%	22.5*
C/C(=N\OCc1ccc(C#N)cc1)c1ccc(S(=O)(=O)N(C)C)cc1	-7.3%	48.4*	0.1%	80.4*
CCc1ccc(NC(=O)C(=O)NCC2CCCN2S(=O)(=O)c2cccs2)cc1 (stereo not drawn)	·	·	-1.8%	·
CCOC(=O)c1cc2c(=O)n3ccccc3nc2n(Cc2ccco2)c1=NC(=O)c1cccnc1	-2.0%	-2.6	2.9%	-21.8
O=C(Nc1ccc(N2CCN(C(=O)c3ccco3)CC2)c(Cl)c1)c1cccs1	-44.6%	21.9*	-10.2%	28.9*
SMILES	NS1 inh	Cycloheximide cs	SARS PLpro yeast	Shiga inhibitor
CCOC(=O)c1sc(NC(=O)Cc2ccc(C)cc2)nc1C	-1.8%	13.8	-1.6%	21.5
COc1cc(NC(=O)c2ccco2)ccc1NC(=O)c1ccccc1Cl	-38.7%	12.7*	-18.6%	41.4
CC(C)([CH2][Sn]([CH2]C(C)(C)c1ccccc1)([CH2]C(C)(C)c1ccccc1)[O][Sn]([CH2]C(C)(C)c1ccccc1)([CH2]C(C)(C)c1ccccc1)[CH2]C(C)(C)c1ccccc1)c1ccccc1	·	-16.0	·	-19.6
O=C(COc1ccc(-c2ccccc2)cc1)N1CCN(C(=O)c2cccs2)CC1	8.0%	15.2*	-0.7%	40.2*
COc1ccc(-c2c(-c3ccc4c(c3)OCO4)noc2C)cn1	-64.6%	24.8*	-1.3%	66.7*
CC(=O)Nc1ccc2c(c1)CCCC2=O	-4.1%	15.6*	-0.6%	35.3
Cc1ccc(S(=O)(=O)Nc2ccc3nc(C)sc3c2)cc1	-6.1%	0.1	-6.1%	17.2
CN(Cc1cc(-c2ccccc2)on1)C(=O)c1cc(COc2c(F)cccc2F)on1	5.1%	41.9*	-1.8%	70.3*
O=C(/C(=C(\[O-])c1ccccc1)[n+]1ccc2ccccc2c1)c1ccccc1	-0.9%	25.8*	0.8%	+
COc1ccc(-n2ncc3c(N4CCC(C)CC4)ncnc32)cc1	-42.2%	20.1*	-6.8%	26.2*
CCCCn1c(N)c(N(C)C(=O)c2cc3c(s2)CCCCC3)c(=O)[nH]c1=O	·	·	1.1%	·
O=[N+]([O-])c1cc(C(F)(F)F)ccc1N1CCN(S(=O)(=O)c2ccc3c(c2)CCCC3)CC1	-5.1%	-2.4	-10.9%	-9.7
CCCCC(=O)N(Cc1ccc(F)cc1)C1CCS(=O)(=O)C1 (stereo not drawn)	-1.9%	-1.8	1.0%	6.8
O=C(Nc1ccc2c(c1)CCC2)c1cc2ccccc2o1	-68.9%	65.4*	-20.4%	54.9*
O=C(Nc1nc2c(s1)CCCC2)c1cc(-c2ccc3c(c2)OCO3)nc2ccccc12	12.5%	26.3*	4.8%	38.9
O=C(CCNC(=O)c1ccc(Br)cc1)NC1CCCc2ccccc21 (stereo not drawn)	·	·	-1.6%	·
COc1ccc(-n2c(SC3CCOC3=O)nc3ccccc3c2=O)cc1OC (stereo not drawn)	?	38.3*	-0.8%	-2.5
CCc1ccc(C(=O)Nn2c(C)nc3ccccc3c2=O)cc1	-1.6%	6.9	-0.1%	14.6
